# Assay outcomes (PubChem)
# Rows were chosen to be rich in hits. Some 5.8% of all compounds tested hit in one or more screens of this group.
# MCF10A rereplic – A quantitative high throughput screen for small molecules that induce DNA re-replication in MCF 10a normal breast cells; MCF 10A DNA re-replication, Hoechst nuclear intensity, 48 h; Potency, µM (titrated, usually from 46.1 µM), for inactives: at the highest dose activity, positive = re-replication, usual class: activators; 350,000 compounds, 2.9% hits; AID 624296, 2012; note: % of control where 0% means no effect; nearly all actives have a fitted effect of over 50% in size
# KB-V1 cytotox – qHTS assay for MDR1-selective chemotherapeutics: Primary screen using the drug-selected MDR subline cells KB-V1; KB-V1 MDR cells viability, CellTiter-Glo, 72 h; Potency, µM (series often up to 46.1 µM), actives largely listed as cytotoxic; 400,000 compounds, 3.4% hits; AID 1347076, 2019; note: % is set by controls: 0 for no effect and ±100 for the full control effect; nearly all actives have a fitted effect of over 60% in size
#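 Cells of the MDR subline KB-V1 are plated, dosed with compound at multiple concentrations, and incubated 72 h at 37 degrees C; CellTiter-Glo is then added and luminescence read after 10 min.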
# ALOX12 inh – Primary qHTS assay for inhibitors of human arachidonate 12S-lipoxygenase (ALOX12): Round 2; purified 12hLO, xylenol orange hydroperoxide absorbance; 580,000 compounds, 1.1% hits; Potency, µM (top dose mostly 108 µM), without a hit: at the highest dose activity change, negative = inhibition, hits mostly inhibitors; Polyunsaturated fatty acid lipoxygenase ALOX12 (Homo sapiens), P18054; note: % is set by controls: 0 for no effect and ±100 for the full control effect
# Target sequence (P18054 whole entry, looked up): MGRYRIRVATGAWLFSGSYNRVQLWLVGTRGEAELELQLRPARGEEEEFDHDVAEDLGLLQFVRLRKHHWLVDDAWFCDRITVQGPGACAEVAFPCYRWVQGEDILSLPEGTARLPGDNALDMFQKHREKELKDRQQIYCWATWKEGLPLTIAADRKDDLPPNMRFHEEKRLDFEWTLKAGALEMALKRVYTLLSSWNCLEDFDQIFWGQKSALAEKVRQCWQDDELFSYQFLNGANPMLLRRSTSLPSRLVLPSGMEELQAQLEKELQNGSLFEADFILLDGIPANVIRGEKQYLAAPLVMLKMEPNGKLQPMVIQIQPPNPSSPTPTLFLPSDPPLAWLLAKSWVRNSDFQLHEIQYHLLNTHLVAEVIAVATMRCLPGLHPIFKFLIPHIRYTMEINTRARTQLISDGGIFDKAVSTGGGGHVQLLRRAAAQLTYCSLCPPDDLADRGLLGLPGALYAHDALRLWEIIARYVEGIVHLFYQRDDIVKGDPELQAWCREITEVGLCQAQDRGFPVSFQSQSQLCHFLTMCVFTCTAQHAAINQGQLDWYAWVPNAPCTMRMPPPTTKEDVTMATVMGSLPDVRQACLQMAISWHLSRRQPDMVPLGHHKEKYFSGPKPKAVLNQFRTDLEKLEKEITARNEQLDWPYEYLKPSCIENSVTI
#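 Purified human 12hLO at 150 nM in 25 mM Hepes, 0.01% Triton X-100, pH 7.0, preincubated 15 min at room temperature with compound. Reaction started with 40 uM arachidonic acid, 30 min at room temperature. Hydroperoxide measured by Fe-xylenol orange, 573/405 nm absorbance ratio.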
# SW480 rerep – A quantitative high throughput screen for small molecules that induce DNA re-replication in SW480 colon adenocarcinoma cells | SW480 DNA re-replication, Hoechst DNA content imaging, 48 h | AID 624297, 2012 | 340,000 compounds, 1.8% hits | Potency, µM (doses to about 46.1 µM), without a hit: at the highest dose re-replication activation, actives largely listed as activators; note: % of control where 0% means no effect; nearly all actives have a fitted effect of over 55% in size
#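 DNA re-replication was detected as more nuclei of elevated Hoechst intensity after 48 hr exposure to compound (23 nL pinned per well of 250 cells).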
# KB-3-1 tox – qHTS assay for MDR1-selective chemotherapeutics: Primary screen using the parental adenocarcinoma cell KB-3-1; KB-3-1 viability, CellTiter-Glo ATP luminescence, 72 h; Potency, µM (highest dose often 46.1 µM), actives largely listed as cytotoxic; 400,000 compounds, 1.4% hits; note: % is set by controls: 0 for no effect and ±100 for the full control effect; nearly all actives have a fitted effect of over 60% in size
#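 Luminescent ATP read-out (CellTiter-Glo) measures survival of drug-naive KB-3-1 cells after 72 h compound exposure at 37 °C. Titration series was screened from lowest to highest concentration, with DMSO vehicle plates as background controls.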
# PINK1 modulator – A Quantitative High throughput Screen to Identify Chemical Modulators of PINK1 Expression | 410,000 compounds, 0.2% hits | PINK1 immunofluorescence, high-content cytometry, 24 h | Potency, µM (top dose mostly 76.6 µM), for the others: at the top dose activation (PINK1 increase), most hits filed as activators; active = well fitted activation curve with a large enough effect; inconclusive = small, poorly fitted or top-dose-only effect; cell line not stated here; note: % of control where 0% means no effect; nearly all actives have a fitted effect of over 65% in size
#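 Cells are seeded, rested 12 hours, then given compound at five concentrations or DMSO for 24 hours. After fixation, blocking and antibody staining, PINK1 amount and mitochondrial localization are scored; CCCP serves as control.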
# * marks the source's active call; other numbers are inactive results; i = inactive; ? = inconclusive; · = not tested or not shown; ! = not active in a repeat; [ ] = remark or other dose. Unless noted, calls come from the whole dose curve; as a rule, active = well fitted curve in the direction sought with a large enough effect; inconclusive = small, poorly fitted or top-dose-only effect, or another doubt; inactive = no such curve, though single readings can be large; an effect the other way counts as inactive or inconclusive. Potency is the fitted concentration of half-maximal effect.
SMILES,MCF10A rereplic,KB-V1 cytotox,ALOX12 inh,SW480 rerep,KB-3-1 tox,PINK1 modulator
CCCCCNC(=O)C(c1ccc(C(F)(F)F)cc1)n1c(=O)c(-c2ccco2)nc2ccccc21 (stereo unspecified),·,i,44.7µM*,·,i,·
C=CCNC(=S)NNc1nc2c(c(=O)[nH]1)C1(CCCC1)Cc1ccccc1-2,4.0%,i,?,-20.4%,i,7.8%
COc1ccccc1CCNC(=O)C(=O)NCC1CCCN1S(=O)(=O)c1ccccc1 (stereo unspecified),?,20.6µM*,1.8%,?,i,2.9%
NC(=S)NN=C1c2ccccc2-c2cc(Br)ccc21,20.8%,?,39.8µM*,-1.0%,?,-2.7%
O=C(NC1CCCCCC1)c1cc2c(s1)-c1ccsc1CC2,·,·,-15.5%,·,·,·
Cc1noc(C)c1CS(=O)(=O)c1cc(F)ccc1F,·,·,2.1%,·,·,·
COc1ccccc1C#Cc1ccc2c(=O)c3ccccc3n(C)c2c1,20.6µM*,i,-2.7%,-4.3%,i,-0.9%
CCc1cc(=O)oc2cc(OCC(=O)NCc3ccccn3)ccc12,?,i,15.8%,11.6µM*,i,2.8%
CC(Sc1nc(CN2CCOCC2)nc2ccccc12)C(=O)Nc1ccccc1F (stereo unspecified),·,·,-29.5%,·,·,·
COCCn1c(N(C)C)nc2c1c(=O)[nH]c(=O)n2C,·,·,-8.4%,·,·,·
CCCCCCCCCC[n+]1cccc(Br)c1,·,i,·,·,?,24.8%
CS(=O)(=O)N(CC(=O)N1CCCC1)c1ccc(OCc2ccccc2)cc1,-1.1%,14.6µM*,14.3%,0.9%,?,-0.2%[38.3 µM]
Cc1cccc(-c2nc3cc(NC(=O)c4ccc(C)c([N+](=O)[O-])c4)ccc3o2)c1,·,·,-27.8%,·,·,·
Cc1ccc(C(=O)Nc2nc(COc3ccccc3)cs2)s1,20.6µM*,?,-20.5%,?,i,-1.4%[38.3 µM]
COc1ccc(NS(=O)(=O)c2ccc(N3CCCC3)c(NC(=S)Nc3ccc(SC(F)F)cc3)c2)cc1,-6.1%,?,25.1µM*,-89.7%,?,4.1%
O=C(/C=C/c1cccc(F)c1)NNC(=O)c1ccncc1,4.7%,8.2µM*,26.2%,0.5%,?,0.4%
CC1Cc2nc(SCC(=O)N3CCOCC3)n(C)c(=O)c2S1 (stereo unspecified),-1.9%,i,-15.6%,-20.5%,i,-0.7%
CCc1ccccc1N(C)S(=O)(=O)c1ccc(-c2cc(C)no2)s1,2.31µM*,?,-11.6%,16.9%,?,0.6%
O=C(NC1CCCCCC1)c1ccc(Cn2ccn3nc4c(c3c2=O)CCCC4)cc1,·,·,14.6%,·,·,·
O=C(CSCc1ccc([N+](=O)[O-])cc1)NC1CC1,5.5%,i,-24.5%,-4.3%,i,0.7%
Cc1cc(C)c(CNC(=O)c2cc(-c3cnn(C)c3C)cc3c2OCCN3C)c(=O)[nH]1,·,·,8.2%[176 µM],·,·,·
Cc1ccc(Oc2nc3c(c(=O)n(Cc4ccccc4F)c(=O)n3C)n2C)cc1,1.9%,11.6µM*,?,-6.7%,i,0.8%[38.3 µM]
COc1cnc(-c2ccccn2)nc1Oc1ccc(Cl)cc1,?,?,2.1%,10.3µM*,i,-6.3%[38.3 µM]
COc1ccc(N(CC(=O)Nc2cc(C)on2)S(=O)(=O)c2cc(C)ccc2C)cc1,22.5%,5.8µM*,-17.7%,?,?,-5.1%[38.3 µM]
Clc1cccc(-c2cc3nc4c(c(N5CCOCC5)n3n2)CCCC4)c1,-0.3%,i,9.0%,-4.4%,i,-5.3%[38.3 µM]
SMILES,MCF10A rereplic,KB-V1 cytotox,ALOX12 inh,SW480 rerep,KB-3-1 tox,PINK1 modulator
COc1ccc2cnn(CC(=O)Nc3ccccc3Br)c(=O)c2c1OC,·,·,-16.2%,·,·,·
CC(C)N1C(=O)[C@@H]2[C@@H](CCN2C(=O)CSCC(=O)O)N(Cc2cccc(F)c2)C1=O,·,·,35.5µM*,·,·,·
CCCCCCCCCCOC(=O)Cn1c(COc2ccc(OC)cc2)[n+](C)c2ccccc21,6.51µM*!,i,·,?,20.6µM*!,-1.5%
Cn1nc(C(=O)N2CCC(C(=O)Nc3ccc4c(c3)OCO4)CC2)c2ccccc2c1=O,·,·,18.3%,·,·,·
COc1ccccc1CCNC(=O)C(=O)NCC1OCCN1S(=O)(=O)c1ccccc1 (stereo unspecified),2.0%,i,0.3%,-9.4%,i,0.8%
Cc1cccc2c1NC(=O)C21N2CCCC2C(C(=O)c2ccc3ccccc3c2)C12C(=O)Nc1ccccc12 (stereo unspecified),?,i,·,?,?,1.0%
FC(F)(F)c1cccc(CSc2nccc(-c3ccc(Cl)cc3)n2)c1,·,·,-2.5%,·,·,·
CCOCCCNC(=O)c1c(N)n(-c2ccc(S(N)(=O)=O)cc2)c2nc3ccccc3nc12,?,i,-3.8%,?,i,4.3%
CC1=C(C(=O)N2CCCCCC2)CC(CC(=O)NC(c2ccccc2)c2ccccc2)C(=O)N1CCC1=CCCCC1 (stereo unspecified),·,16.4µM*,-19.1%,·,?,9.6%
CCCCn1nc(C(=O)Nc2ccccc2N2CCCC2)c2ccccc2c1=O,?,3.66µM*,-19.3%,-1.4%,i,5.7%
O=C(Nc1ccc(Oc2cccnc2)cc1)c1ccccc1F,1.9%,16.4µM*,0.0%,-0.8%,?,-3.9%
COc1cccc(CN2C(=O)[C@H]3Cc4c([nH]c5ccccc45)C(C)(C)N3C2=O)c1,?,16.4µM*,-1.6%,0.5%,i,11.7%
Cc1cc(=O)oc2cc(O)cc(OCc3ccccc3)c12,20.6µM*,14.6µM*,?,?,?,?
O=S(=O)(Nc1cccc2c1CCCC2)c1ccccc1Cl,·,·,130.9%,·,·,·
CCOC(=O)[C@@H]1[C@H]2COc3cc(OC)ccc3[C@H]2N2C(=O)N(c3ccc(C(F)(F)F)cc3)C(=O)[C@]12C,13.0%,?,-5.7%,1.4%,?,39.8µM*
CCc1cccc(C)c1NC(=S)NCCc1c(C)[nH]c2ccc(C)cc12,10.3µM*,?,?,?,?,?
COc1cc(C2C(C#N)=C(N)Oc3cc4c(cc32)OCO4)cc(OC)c1OC (stereo unspecified),?,0.231µM*,i,?,0.0052µM*,7.9%
Cn1ccn(C(F)(F)C(F)Cl)c1=S (stereo unspecified),·,·,4.6%,·,·,·
COc1ccc2[nH]c(C)c(CCNC(=S)Nc3cccc(C)c3)c2c1,-4.1%,i,?,?,i,1.1%
Cc1cc2c(cc1C)C(c1ccccc1Br)CC(=O)N2 (stereo unspecified),?,23.1µM*,-13.0%,?,18.4µM*,14.2%
